PubChem BioAssay (NCATS)
Records with an inconclusive call do not appear. Entries that show only a call come without a potency. Unmarked numbers belong to inactive results. Active and inactive are the calls of the source. The call rests on the fitted dose curve; in most records, active means well fitted curve in the direction sought with a large enough effect; inconclusive means small, poorly fitted or top-dose-only effect, or another doubt; inactive means no such curve, though single readings can be large; an effect the other way counts as inactive or inconclusive.

What was measured:
[1] = target: Aldehyde dehydrogenase, mitochondrial (Homo sapiens) (UniProt P05091); assay: qHTS for Inhibitors of the Aldehyde Dehydrogenase Family (ALDH2) Primary screen (AID 2061308); further: nearly all actives have a fitted effect of over 55% in size
[2] = target: Retinaldehyde dehydrogenase 3 (Homo sapiens) (UniProt P47895); assay: qHTS for Inhibitors of the Aldehyde Dehydrogenase Family (ALDH1A3) Primary screen (AID 2061315)

Compound: Cc1ccc(OCCn2c(CCNC(=O)c3cccc4cc[nH]c34)nc3ccccc32)cc1
- Potency [1]: inactive
- Potency [2]: inactive

Compound: O=C(NCCc1nc2ccccc2n1CCOc1ccccc1F)C1CCCCC1
- Potency [1]: inactive
- Potency [2]: inactive

Compound: COC(=N)c1nc2ccc3ncnc(Nc4ccc(F)cc4Br)c3c2s1
- Potency [1]: inactive
- Potency [2]: inactive

Compound: CONC(=O)C[C@@H](C#N)NC(=O)[C@@H]1CCCN1C(=O)[C@@H](NC(=O)c1ccc(N)c(Cl)c1)C(C)(C)C
- Potency [1]: inactive
- Potency [2]: inactive

Compound: OCc1ccnc(NC(=S)N2CCN(c3cccc(C(F)(F)F)c3)CC2)c1
- Potency [1]: inactive
- Potency [2]: inactive

Compound: O=C(Nc1ccc2ccccc2c1)Nc1nnc(C2CCCCC2)s1
- Potency [1]: inactive
- Potency [2]: inactive

Compound: CC(=O)O[C@H]1CC(C)(C)CC2[C@]13CO[C@@]21CCC2[C@@]4(C)CC[C@H](O[C@@H]5OC[C@H](O[C@@H]6O[C@H](CO)[C@@H](O)[C@H](O)[C@H]6O[C@@H]6OC[C@@H](O[C@@H]7O[C@H](CO)[C@@H](O)[C@H](O)[C@H]7O)[C@H](O)[C@H]6O)[C@H](O)[C@H]5O[C@@H]5O[C@H](CO)[C@@H](O)[C@H](O)[C@H]5O)[C@@](C)(CO)C4CC[C@@]2(C)[C@]1(C)C[C@H]3O (stereo partly drawn)
- activity change, negative = inhibition [1]: 0.34% [at 11.2 µM]
- activity change, negative = inhibition [2]: 11.1% [at 11.2 µM]

Compound: O=C1NS(=O)(=O)c2cscc21
- Potency [1]: inactive
- Potency [2]: inactive

Compound: C[N+]1(CC2COC(c3ccccc3)(c3ccccc3)O2)CCCCC1 (stereo not drawn)
- Potency [1]: inactive
- Potency [2]: inactive

Compound: Cc1ccc(S(=O)(=O)Nc2ccccc2C(=O)Nc2nccs2)cc1
- Potency [1]: inactive
- Potency [2]: inactive

Compound: O=C(c1cc2sccc2n1Cc1ccccc1)N(CCc1ccc(O)c(O)c1)Cc1ccccc1
- Potency [1]: inactive
- Potency [2]: inactive

Compound: Cc1ccc(CNc2ncnc3ccc(-c4ccc(C(=O)N(C)C)o4)cc23)o1
- Potency [1]: inactive
- Potency [2]: inactive

Compound: Clc1ccc(CN(CCCNc2ncnc(NCCCc3cnc[nH]3)n2)c2ccc(Br)cn2)cc1Cl
- Potency [1]: inactive
- Potency [2]: inactive

Compound: Cc1ccc(NS(=O)(=O)c2cc3c(cc2N[C@@H](C)CO)NC(=O)CC3)cc1C
- Potency [1]: inactive
- Potency [2]: inactive

Compound: CCOC(=O)c1ccc(-n2c(C)cc(-c3nnc4n3CCCCC4)c2C)cc1
- Potency [1]: inactive
- Potency [2]: inactive

Compound: O=C(Cc1ccccc1)Nc1nnc(-c2ccncc2)s1
- Potency [1]: inactive
- Potency [2]: inactive

Compound: O=C(Cc1ccccc1)Nc1ncnc2c1C(c1ccccc1)c1c(ccc3ccccc13)O2 (stereo not drawn)
- Potency [1]: inactive
- Potency [2]: inactive

Compound: Fc1ccccc1-c1ccc(Nc2nc(-c3ccncc3)nc3ccccc23)cc1F
- Potency [1]: inactive
- Potency [2]: inactive

Compound: Cc1cc2c(s1)c1cnn(Cc3cccc(Br)c3)c(=O)c1n2C
- Potency [1]: inactive
- Potency [2]: inactive

Compound: Cc1cc(-c2nnc3n2CCCCC3)c(C)n1-c1cccc(C(F)(F)F)c1
- Potency [1]: inactive
- Potency [2]: inactive

Compound: O=C(Nc1ccccn1)c1sc2ccc([N+](=O)[O-])cc2c1Cl
- Potency [1]: inactive
- Potency [2]: inactive

Compound: COc1cc(C(=O)NC(=S)Nc2cccc(NC(=O)c3ccccc3)c2)cc(OC)c1OC
- Potency [1]: inactive
- Potency [2]: inactive

Compound: O=C(Nc1ccc(-c2nc3ccccc3[nH]2)cc1)c1ccc(Oc2ccccc2)cc1
- Potency [1]: inactive
- Potency [2]: inactive

Compound: O=C1CCCC2=C1C(c1ccccc1C(F)(F)F)N=C(Nc1nc3ccccc3o1)N2 (stereo not drawn)
- Potency [1]: inactive
- Potency [2]: inactive

Compound: COc1cccc(C2c3c(ncn(-c4ccccc4)c3=N)Oc3ccc4ccccc4c32)c1OC (stereo not drawn)
- Potency [1]: inactive
- Potency [2]: inactive

Compound: Cc1ccc(S(=O)(=O)Nc2ccc(C)cc2C(=O)Nc2nc(-c3ccccc3)cs2)cc1
- Potency [1]: inactive
- Potency [2]: inactive

Compound: c1coc(CNc2nc(-c3cccs3)nc3ccccc23)c1
- Potency [1]: inactive
- Potency [2]: inactive

Compound: O=c1c2ccc(F)cc2nc2sc(Nc3ccc4c(c3)CCC4)nn12
- Potency [1]: inactive
- Potency [2]: inactive

Compound: COc1ccc(Nc2nc(C#N)nc(NC3CCCC3)n2)cc1
- Potency [1]: inactive
- Potency [2]: inactive

Compound: CCOC(=O)c1ccc(-c2ccc3ncnc(NCCc4cnc[nH]4)c3c2)o1
- Potency [1]: inactive
- Potency [2]: inactive

Compound: COc1cccc(-c2csc3ncnc(Sc4nnnn4C)c23)c1
- Potency [1]: inactive
- Potency [2]: inactive

Compound: CS(=O)(=O)c1ccc(C(=O)OCC(=O)N2CCOCC2)cc1[N+](=O)[O-]
- Potency [1]: inactive
- Potency [2]: inactive

Compound: COc1ccc(NC(=O)c2cccnc2C)cc1S(=O)(=O)Nc1ccc(Br)cc1
- Potency [1]: inactive
- Potency [2]: inactive

Compound: COc1cc(NS(=O)(=O)c2ccc3ccccc3c2)c2ncccc2c1
- Potency [1]: inactive
- Potency [2]: inactive

Compound: N#Cc1nc(Nc2cc(F)cc(F)c2)c2ncn(CCO)c2n1
- Potency [1]: inactive
- Potency [2]: inactive

Compound: Cc1cccc(CNc2ncnc3ccc(-c4cccnc4)cc23)c1
- Potency [1]: inactive
- Potency [2]: inactive

Compound: CS(=O)(=O)c1ccc(-c2csc(N3CCC(C(N)=O)CC3)n2)cc1
- Potency [1]: inactive
- Potency [2]: inactive

Compound: Fc1cnc(-c2ccccc2C(F)F)nc1NCC1CCN(c2cnccn2)C1 (stereo not drawn)
- Potency [1]: inactive
- Potency [2]: inactive

Compound: O=C1Nc2ccccc2/C1=C\c1ccc(O)cc1
- Potency [1]: inactive
- Potency [2]: inactive
